Assay outcomes: PubChem, National Center for Advancing Translational Sciences (NCATS)
aSyn rescue: rescues yeast growth from alpha-synuclein toxicity; Potency, µM (doses to about 46.1 µM), without a hit: at the highest dose growth rescue (activation), actives largely listed as activators; Yeast expressing alpha-synuclein, growth rescue, BacTiter-Glo, 24 h; AID 652106; 0.14% of 370,000 active; note: % of control where 0% means no effect; nearly all actives have a fitted effect of over 65% in size
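Galactose-induced alpha-syn yeast (OD600=0.02, raffinose-pregrown) + pinned cpd, 24 hr, 30 deg C; growth by BacTiter-Glo luminescence. Growth restoration scores as activation.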
Abeta rescue: A-beta toxicity reversal in yeast; yeast expressing A-beta42, growth rescue, OD600, 48 h; response scale: 0% DMSO, 100% iron-clioquinol control; Potency, µM (highest dose often 46.1 µM), hits mostly activators; 0.063% of 410,000 active; AID 1347071; note: nearly all actives have a fitted effect of over 55% in size
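Growth rescue measured by 600 nm absorbance after 48 h yeast culture at 30 C with compound. Values normalized between DMSO and an equimolar ferric chloride plus clioquinol control.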
FUS yeast rescue: suppressors of FUS proteinopathy in yeast; S. cerevisiae FUS-expressing, growth rescue, OD600, 24 h; Potency, µM (series often up to 76.6 µM), usual class: activators; 0.24% of 390,000 active; AID 1347120;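 note: plate controls were DMSO vehicle for no effect and reference control for full effect; nearly all actives have a fitted effect of over 55% in size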
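Galactose (2%) drives FUS expression in yeast precultured in raffinose; seeding density OD 0.005. Test compounds incubated 24hr at 30C and 99% humidity before absorbance at 600 nm was measured.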
TDP43 rescue: inhibitors of TDP-43 toxicity in yeast | 1.8% of 410,000 active | TDP-43 expressing yeast growth rescue, BacTiter-Glo, 24 h | Potency, µM (top dose mostly 46.1 µM), for the others: at the top dose growth rescue (activation), most hits filed as activators; note: % of control where 0% means no effect; nearly all actives have a fitted effect of over 50% in size
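In this qHTS, compounds that restore growth of yeast expressing TDP-43 appear as activators. Cells (OD600=0.02, galactose medium, raffinose-pregrown) are incubated with compound 24 hr at 30 deg C and growth is quantified by BacTiter-Glo.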
* hit, by the source's call; [ ] = another dose, or the depositor's remark. Rows were chosen to be rich in hits. Some 2.1% of all compounds tested hit in one or more screens of this group. Calls come from the whole dose curve; as a rule, active = well fitted curve in the direction sought with a large enough effect; inconclusive = small, poorly fitted or top-dose-only effect, or another doubt; inactive = no such curve, though single readings can be large; an effect the other way counts as inactive or inconclusive. Potency is the fitted concentration of half-maximal effect.

How did CCOC(=O)c1ccc(NS(=O)(=O)c2ccc(Br)s2)cc1 do in these assays?
Abeta rescue: inactive; FUS yeast rescue: inactive; TDP43 rescue: 17.8µM*

What do the screens show for `COc1cccc(C(c2sc3nc(-c4ccco4)nn3c2O)N2CCN(c3ccccc3F)CC2)c1` (configuration not stated)?
Abeta rescue: inactive; FUS yeast rescue: 8.91µM*; TDP43 rescue: 11.2µM*

How did Cc1c[nH]c2cccc(-c3ccc(OCc4ccccc4)cc3)c12 do in these assays?
FUS yeast rescue: inactive

How did COc1ccc(C(=O)N/N=C(\c2ccccc2)c2ccccn2)cc1 do in these assays?
aSyn rescue: -25.4%; Abeta rescue: inactive; TDP43 rescue: 22.4µM*

Results for Cc1ccc(S(=O)(=O)Nc2ccc3c(c2)OCCO3)cc1 ?
aSyn rescue: 10.0%; Abeta rescue: inactive; FUS yeast rescue: inactive; TDP43 rescue: 10.9%[9.22 µM]

Results for COc1ccc(N/N=C(/Oc2ccc([N+](=O)[O-])cc2)C(C)=O)cc1 ?
aSyn rescue: 6.5%; Abeta rescue: inactive; FUS yeast rescue: inactive; TDP43 rescue: inconclusive

Results for O=C1C(=O)c2c(ccc3ccccc23)-c2ccccc21 ?
aSyn rescue: -26.7%; Abeta rescue: inactive; FUS yeast rescue: inactive; TDP43 rescue: 2µM*

What do the screens show for `COC1=C(Nc2ccccc2)C(=O)c2ccccc2C1=O`?
aSyn rescue: 0.0%; Abeta rescue: inactive; FUS yeast rescue: inactive; TDP43 rescue: 12.6µM*

What do the screens show for `Cc1ccc(-c2nc(CS(=O)CC(=O)N3CCN(c4cccc(Cl)c4)CC3)c(C)o2)cc1` (configuration not stated)?
Abeta rescue: inactive; FUS yeast rescue: inconclusive; TDP43 rescue: 31.6µM*

How did Cc1ccc(C)c(-c2csc(N)c2C(=O)OC(C)C)c1 do in these assays?
aSyn rescue: -10.6%; Abeta rescue: inactive; FUS yeast rescue: inactive; TDP43 rescue: inconclusive

What do the screens show for `Cc1cccc(/C=N/Nc2nncc3ccccc23)c1`?
aSyn rescue: -8.2%; Abeta rescue: inactive; FUS yeast rescue: inactive; TDP43 rescue: -16.4%

How did COc1ccc(Cl)cc1NC(=O)CN(C)CC(=O)Nc1ccc(C)cc1Br do in these assays?
aSyn rescue: 2.9%; Abeta rescue: inactive; FUS yeast rescue: inactive; TDP43 rescue: 17.8µM*

What do the screens show for `Cc1nn(-c2ccccc2)c(Cl)c1CN(C(=O)CCl)c1ccc(Cl)cc1`?
aSyn rescue: -35.2%; Abeta rescue: inactive; TDP43 rescue: 20µM*

How did Cc1cccc(COC[C@H](Cc2ccccc2)N2CCN(C(=O)c3cccc(Cl)c3)CCC2=O)c1 do in these assays?
aSyn rescue: inconclusive; Abeta rescue: inactive; FUS yeast rescue: inconclusive; TDP43 rescue: 17.8µM*

How did Cc1ccc(-n2nnnc2CNC(=O)c2ccc(F)cc2)cc1C do in these assays?
Abeta rescue: inactive; FUS yeast rescue: inactive; TDP43 rescue: 25.5%

How did COC(=O)N1C(=O)[C@](c2ccsc2)(C(C)C)N1C(=O)OC do in these assays?
aSyn rescue: -4.7%; Abeta rescue: inactive; FUS yeast rescue: inactive; TDP43 rescue: 20µM*

How did Cc1ccc(-c2cc(N)n[nH]2)cc1 do in these assays?
aSyn rescue: -6.5%; Abeta rescue: inactive; FUS yeast rescue: 28.2µM*; TDP43 rescue: -16.8%

What do the screens show for `Nc1c(Br)cc(/C=C2\C=Cc3ccccc32)cc1Br`?
aSyn rescue: -14.6%

Results for Cc1nc2ccccn2c1C(=O)CSc1ccc(Cl)cc1Cl ?
aSyn rescue: 5.6%; Abeta rescue: inactive; FUS yeast rescue: inactive; TDP43 rescue: inconclusive

Results for CC(C)(C)NC(=S)NC(=O)C12CCC3CC(CC(C3)C1)C2 ?
aSyn rescue: -6.7%; Abeta rescue: 6.31µM*; FUS yeast rescue: inactive; TDP43 rescue: -0.3%

What do the screens show for `N#Cc1c(N)c(C#N)c(-c2ccc3c(c2)OCO3)c2c1CCCC2`?
aSyn rescue: -0.4%; Abeta rescue: inactive; TDP43 rescue: 5.4%

What do the screens show for `COc1ccc(S(=O)(=O)NCCc2csc(-c3ccc(F)cc3)n2)cc1F`?
Abeta rescue: inactive; FUS yeast rescue: inactive; TDP43 rescue: 17.8µM*

How did COc1ccc(-c2oc3cc(OC)c(O)c(OC)c3c(=O)c2OC)cc1O do in these assays?
aSyn rescue: -0.6%; Abeta rescue: inactive; FUS yeast rescue: inactive; TDP43 rescue: 22.4µM*

How did Cc1cccc(N2CCN(S(=O)(=O)c3ccc(-c4cc(C(F)(F)F)on4)s3)CC2)c1C do in these assays?
Abeta rescue: inactive; FUS yeast rescue: inactive; TDP43 rescue: 12.8%

How did NC(=S)NN=C(c1ccccc1)c1ccccc1 do in these assays?
aSyn rescue: -22.4%; Abeta rescue: inconclusive; FUS yeast rescue: inactive; TDP43 rescue: 12.6µM*

How did COC(=O)C1=C[C@@H]([C@@H](C)[C@H](OC)c2ccccc2Br)[C@@H]2OCCC[C@H]12 do in these assays?
FUS yeast rescue: inactive

What do the screens show for `CC1(C)OC(=O)C2(Cc3ccc(Cl)cc3N3CCCC32)C(=O)O1` (configuration not stated)?
aSyn rescue: -0.5%

What do the screens show for `CCOC(=O)c1nc2sc3c(c2c(=O)[nH]1)CCCC3`?
aSyn rescue: -0.6%; Abeta rescue: inactive; TDP43 rescue: -3.0%

How did O=C(Cc1cccs1)NNC(=S)NC(=O)c1ccccc1 do in these assays?
aSyn rescue: inconclusive; Abeta rescue: inconclusive; TDP43 rescue: 22.4µM*

How did COc1cccc(CNC(=O)c2cnc(N3CCCC3)nc2C)c1 do in these assays?
Abeta rescue: inactive; FUS yeast rescue: inactive; TDP43 rescue: inconclusive

Results for N#CC(=C1C=C(Br)C(=NO)C=C1Cl)c1ccc(Cl)cc1 ?
aSyn rescue: -1.5%; Abeta rescue: inactive; FUS yeast rescue: inactive; TDP43 rescue: inconclusive

How did COc1ccc(N2CCN(CCCNC(=O)Cc3ccc(C(F)(F)F)cc3)CC2)cc1 do in these assays?
FUS yeast rescue: inactive

How did CC(=O)N1N=C(c2ccccc2)CC1c1cccc([N+](=O)[O-])c1 (configuration not stated) do in these assays?
aSyn rescue: 3.6%; Abeta rescue: inactive; FUS yeast rescue: inactive; TDP43 rescue: 12.6µM*

Results for COc1ccc(CNC(=O)C[C@H]2C[C@H](C(=O)N3CCOCC3)[C@@]3(C)c4[nH]c5ccc(Cl)cc5c4CCN3C2=O)cc1OC ?
aSyn rescue: 6.1%; Abeta rescue: inactive; FUS yeast rescue: inactive; TDP43 rescue: 9.0%

Results for CC(=O)Nc1cc([N+](=O)[O-])cc(NC(C)=O)c1NC(C)=O ?
aSyn rescue: -12.7%

What do the screens show for `COc1ccc(N2CCN(CC(O)COc3ccc(C(C)(C)C)cc3)CC2)cc1` (configuration not stated)?
Abeta rescue: inactive; FUS yeast rescue: inactive; TDP43 rescue: 12.6µM*

Results for CC12CN3CC(C)(CN(C1)C3c1ccc([N+](=O)[O-])o1)C2 (configuration not stated) ?
aSyn rescue: -58.1%; Abeta rescue: inactive; FUS yeast rescue: inactive; TDP43 rescue: 11.2µM*

What do the screens show for `CCCC(C)NC(=O)c1ccc(OCc2ccc(Cl)cc2)c(OC)c1` (configuration not stated)?
aSyn rescue: -0.3%; Abeta rescue: inactive; FUS yeast rescue: inactive; TDP43 rescue: 22.4µM*

How did COc1ccc(CC(=O)N2CCN(c3cccc(C)c3C)CC2)cc1 do in these assays?
aSyn rescue: -1.5%; Abeta rescue: inactive; FUS yeast rescue: inactive; TDP43 rescue: 11.2µM*
